Measurements taken from PubChem BioAssay AID2315 (National Center for Advancing Translational Sciences (NCATS), 2010).
Hit rate of the full screen: of about 290,000 compounds, about 27,000 (9.3%) were called active. For the sample, actives were picked, then their nearest neighbours and some compounds at random. Values without a mark were called inactive. No stated cut-off is given here; in the data, active means inhibition mostly above about 28% (no sharp cut-off); inactive means mostly below about 43%. Where a SMILES comes first, the peptide text is derived from it. Bridges are numbered along the chain shown (N, C = ends).

Assay: A qHTS for Small Molecule Inhibitors of Shiga Toxin; further: 0% is about no effect
Settings: Vero cells, Shiga toxin protein synthesis inhibition reporter; at 38.7 µM, hits give high values

Row | SMILES | inhibition
1 | COCCn1c(=NC(=O)c2ccccc2[N+](=O)[O-])sc2cc(S(C)(=O)=O)ccc21 | 21.4% (active)
2 | Cc1cc(C(=O)COC(=O)C2CC2)c(C)n1-c1ccc(F)cc1 | 52.6% (active)
3 | COc1ccc(COC(=O)c2n[nH]c3ccccc23)cc1F | 52.9% (active)
4 | CC(=O)N/C(=N/c1nc(C)cc(C)n1)Nc1ccc(F)cc1F | -13.6%
5 | O=[N+]([O-])c1ccccc1NCc1ccc(Cl)cc1 | 48.7% (active)
6 | COc1ccccc1C(=O)Nc1ccnn1C1CCN(Cc2cnn(C)c2)CC1 | 14.1%
7 | COc1cccc(-n2c(=S)sc3c(=O)n(-c4ccccc4OC)c(SCC4OCCO4)nc32)c1 | -11.3%
8 | COC(=O)c1cccc([N+](=O)[O-])c1CS(=O)(=O)c1ccc(C)cc1 | -10.2%
9 | Cc1sc2nc(SCC(N)=O)n(C)c(=O)c2c1C | 8.03%
10 | O=C(Nc1ccccc1Cl)c1ccc2nsnc2c1 | 102% (active)
11 | CC1CCCN(S(=O)(=O)c2ccc(-c3ccc(=O)[nH]n3)o2)C1 (stereo not given) | -5.12%
12 | S=C1NC(c2ccccc2)=NCN1c1ccc(Br)cc1 | 29.2%
13 | COc1ccc(OCc2cccc(C(=O)N3CCCC3)c2)cc1 | 147% (active)
14 | COc1cc(OC)cc(C(=O)NCCCn2ccnc2)c1 | 13.8%
15 | O=C(O)CN1CCN(C(c2ccccc2)c2ccccc2)CC1 | -10.2%
16 | CCOC(=O)N1CCN(C(=O)C2CCN(S(=O)(=O)c3cc(Cl)ccc3OCC)CC2)CC1 | -12.3%
17 | Cc1ccccc1NC(=O)C1CCCN(C(=O)NCc2ccccc2)C1 (stereo not given) | -9.33%
18 | Cc1cccc(N=Nc2c(O)[nH]c3ccc(F)cc23)c1 | 143% (active)
19 | O=C(CCN1C(=O)[C@@H]2Cc3ccccc3CN2C1=O)NCc1ccccc1 | -1.35%
20 | COC(=O)[C@@H]1CCCN1C(=O)c1cc(COc2cccc3cccnc23)on1 | 18.1%

Row | SMILES | inhibition
21 | CCOc1ccc(C(=O)COC(=O)c2ccc(-n3cnnn3)cc2)cc1 | -9.12%
22 | O=C(O)C1CC=CCC1C(=O)Nc1ccccc1C(=O)N1CCN(c2ccccc2)CC1 (stereo not given) | -42.2%
23 | CCOC(=O)N1CCN(Cc2nc3cc(NC(=O)CC)ccc3n2CC)CC1 | -2.96%
24 | C[C@@H](O)[C@@H]1NC(=O)[C@H](CCCCN)NC(=O)[C@H](Cc2c[nH]c3ccccc23)NC(=O)[C@H](Cc2ccccc2)NC(=O)[C@H](Cc2ccccc2)NC(=O)[C@H](CC(N)=O)NC(=O)[C@H](CCCCN)NC(=O)[C@@H](NC(=O)[C@@H]2CCCN2)CSSC[C@@H](C(=O)N[C@@H](CCCCN)C(=O)O)NC(=O)[C@H](CO)NC(=O)[C@H](CO)NC(=O)[C@H](Cc2ccccc2)NC1=O (H-PCKNFFWKTFSSCK-OH; disulfide 2-13) | -9.69%
25 | COCCC(=O)N1CCC(Oc2ccc(C(=O)NCc3ccon3)cc2)CC1 | -10.3%
26 | COc1cc(NC(=O)CN(C)S(=O)(=O)c2ccc3nc(C)sc3c2)cc(OC)c1 | 15.9%
27 | CCOC(=O)c1ccc(NC(=O)Cn2nnc(-c3ccc(C)cc3)n2)cc1 | -5.77%
28 | COc1cccc(C(O)c2nc3ccccc3n2C)c1 (stereo not given) | -5.57%
29 | Cc1c(NC(=O)c2c([N+](=O)[O-])cnn2C)c(=O)n(-c2ccccc2)n1C | -11.5%
30 | Cc1nnc(NC(=O)C(c2ccccc2)c2ccccc2)s1 | -9.41%
31 | CCN1CCN(c2sc(S(C)(=O)=O)nc2S(=O)(=O)c2ccc(Cl)cc2)CC1 | -2.05%
32 | Cc1nc2ccccc2n1CC(O)c1ccccc1 (stereo not given) | -2.2%
33 | CC[C@]1(c2ccccc2OC)C(=O)N(C(=O)OC)N1C(=O)OC | 35.6% (active)
34 | Cc1ccc(S(=O)(=O)N(Cc2ccccc2)c2ccccn2)cc1[N+](=O)[O-] | 5.85%
35 | O=C(OCc1ccc([N+](=O)[O-])cc1)C1CC(=O)N(Cc2ccccc2Cl)C1 (stereo not given) | -0.893%
36 | O=C(N/N=C/c1ccc(O)c2ccccc12)c1cccnc1 | 24.3%
37 | CCc1nc2nc(C)c(NS(=O)(=O)c3ccc4c(c3)CCCC4)c(=O)n2[nH]1 | -6.5%
38 | O=C(COCc1cc(-c2ccc3c(c2)OCO3)on1)N1CCN(c2cccc(Cl)c2)CC1 | 4.57%
39 | COc1ccc(NS(=O)(=O)c2cc(NC(=O)C3CCCCC3)ccc2N2CCOCC2)cc1 | -4.94%
40 | O=C(CCC(=O)OCc1ccc(Cl)cc1)Nc1ccccc1 | -15.7%

Row | SMILES | inhibition
41 | Cc1cc(C)cc(NC(=O)C2CCCN2S(=O)(=O)c2cccc3cccnc23)c1 (stereo not given) | -0.303%
42 | COc1cc(C(=O)OC2CCOC2=O)c([N+](=O)[O-])cc1OC (stereo not given) | -8.09%
43 | COc1ccc(N2CCN(CCNC(=O)Nc3cc(Cl)ccc3Cl)CC2)cc1 | 4.24%
44 | COc1ccccc1C(=O)CSc1cccc[n+]1[O-] | -1.48%
45 | COc1cccc2cc(-c3cc(=O)oc4cc(C)c(O)cc34)oc12 | 0.992%
46 | CSc1ncccc1C(=O)OCc1ccc(Br)cc1 | 42% (active)
47 | O=C(O)c1ccc2c(=O)n3c(nc2c1)/C(=C/c1ccc(OC(F)F)cc1OC(F)F)CC3 | 1.37%
48 | NS(=O)(=O)c1ccc(Nc2nc(-c3ccccc3)cs2)cc1 | 17.7%
49 | COc1ccc(-c2nn(-c3ccccc3)cc2C(=O)Nc2nccs2)cc1OC | 12.9%
50 | O=c1oc2ccccc2cc1-c1cn(-c2ccccc2)c(=S)[nH]1 | 24.5%
51 | COc1ccc(N2C(=O)C3C(C2=O)C(C(=O)c2ccccc2)N2CCCC32)cc1 (stereo not given) | 19.2%
52 | O=C(Nc1ccc(Oc2ccccc2)cc1)c1ccco1 | 169% (active)
53 | COc1ccccc1CN1CCN(C(c2ccccc2)c2ccccc2)CC1 | -13%
54 | CN1CCN(c2ccccc2NC(=O)COc2ccc(C3CCCCC3)cc2)CC1 | 16.9%
55 | O=C(CCc1ccccc1)NNC(=O)COc1ccc(Cl)cc1 | -14.5%
56 | CCCCNC(=O)N(O)C1N(/N=C/c2ccccc2O)C(=S)SC1(C)C (stereo not given) | 34.2% (active)
57 | COc1cc(CO)ccc1OCC(=O)Nc1cccc2ccccc12 | -2.74%
58 | O=C(NCCCN1CCOCC1)c1cc(-c2cccc(O)c2)on1 | 23.1%
59 | CC(C)c1nnc(NC(=O)C2CC(=O)N(CCc3ccc(F)cc3)C2)s1 (stereo not given) | -7.25%
60 | Cc1csc(NC(=S)Nc2cccc(Cl)c2)n1 | 126% (active)
